The nature of this experiment: probe aCHRDL2 binding to arrayed compounds – biochemical, biotinylated probe, 635/667 nm fluorescence, primary screen (AID 1100). As to conditions: small-molecule microarray, higher = more signal.
The molecule `CCOC(=O)C1=CCC(c2ccco2)N(S(=O)(=O)c2ccc(C)cc2)C1` (centres undefined) yielded a composite z-score of -0.0042.
Next, `COCCOC(=O)N1C(=O)[C@@]2(c3cc(C#CCC(C(=O)OC)C(=O)OC)ccc31)[C@H](C(=O)NC[C@H](O)c1ccccc1)[C@H]1C(=O)O[C@H](c3ccccc3)[C@H](c3ccccc3)N1[C@@H]2c1ccc(OCCO)cc1`: -0.132; `CCCNC(=O)[C@@]1(Sc2ccc(C)cc2)CC(=O)N(C(C)C)[C@@H]1c1ccc(CO)cc1I`: 1.37.
Then `COC(=O)[C@@]1(Cc2ccc(F)cc2)[C@H]2c3cc(C(=O)N4CCCC4)n(C)c3C[C@H]2CN1C(=O)c1ccccc1`, with 1.22.
As for `O=C1O[C@H](c2ccccc2)[C@H](c2ccccc2)N2[C@H]1[C@@H](C(=O)N1CCCCCCC1)[C@]1(C(=O)Nc3ccc(C#CC4(O)CCCCCC4)cc31)[C@H]2c1ccc(O)cc1`, the composite z-score was 1.59.
`O=C1O[C@H](c2ccccc2)[C@H](c2ccccc2)N2[C@H]1[C@@H](C(=O)O)[C@]1(C(=O)Nc3ccc(C#CC4(O)CCCCCC4)cc31)[C@H]2c1ccc(O)cc1` displayed a composite z-score of 0.14.
Next, `COCCOC(=O)N1C(=O)[C@@]2(c3ccccc31)[C@H](c1ccccc1OCCO)N1[C@H](c3ccccc3)[C@H](c3ccccc3)OC(=O)[C@H]1[C@@H]2C(N)=O`: 0.74; `NC(=O)[C@@H]1[C@H]2C(=O)O[C@H](c3ccccc3)[C@H](c3ccccc3)N2[C@H](c2ccc(OCCO)cc2)[C@@]12C(=O)Nc1ccc(C#CCCO)cc12`: 0.823; `Cc1cccc([C@H]2C[C@H]3C(Br)=C[C@@H]2C(=O)[C@]32CO2)c1`: -0.0607.

The values are drawn from PubChem BioAssay.
